In PubChem BioAssay (EPA / NIEHS):
Several values for one entry are separate records, joined by “and”; a condition that tells them apart may be missing. Identical values can stand only once. The source holds several records for some structures; these can differ, active in one and inactive in another. Activity calls are given as the source filed them. How the source made its calls: active means hit-call score of the fitted dose curve at least 0.9, where 1 is the maximum; inactive means score below 0.9.

System: not listed separately
Test: ATG_PBREM_CIS: Attagene CIS-FACTORIAL HepG2 Assay for human Phenobarbital-responsive Enhancer Module (PBREM) (AID 2282955)
Conditions: HepG2 PBREM cis-reporter, Attagene multiplexed transcription; actives raise or lower the signal
In short: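 Cells were transfected with cis-element reporter units and treated for 24 h, after which RNA was extracted and reporter transcripts measured by RT-PCR and capillary electrophoresis.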

Compound | outcome | AC50
CCCCCCCCCC=CCC1CC(=O)OC1=O (stereo unspecified) | inactive | 
O=C(O)C(=O)O | inactive | 
O=S(=O)(O)c1ccc2cc(O)ccc2c1 | inactive | 
Cc1ccc(C)c(S(=O)(=O)O)c1 | inactive | 
CCC(C)c1ccccc1O (stereo unspecified) | inactive | 
CC(C)[C@@H]1CC[C@@H](C)C[C@H]1O | inactive | 
CN(C)c1ccc(C(=C2C=CC(=[N+](C)C)C=C2)c2ccccc2)cc1 | inactive | 
O=C(F)C(F)(F)C(F)(F)C(F)(F)C(=O)F | inactive | 
OCC(CO)(CBr)CBr | inactive | 
CCCCCCCCCCCCCCC | inactive | 
C=CCOCC(CO)(CO)CO | inactive | 
Cc1[nH]nc2c1N=C(c1ccccc1Cl)c1cc([N+](=O)[O-])ccc1N2 | inactive | 
O=C(OC(=O)C(F)(F)C(F)(F)F)C(F)(F)C(F)(F)F | inactive | 
CS(=O)(=O)c1ccc([C@@H](CC2CCCC2)C(=O)Nc2cnccn2)cc1Cl | inactive | 
c1cnc2c(c1)ccc1cccnc12 | inactive | 100 µM (active)
c1cc[nH]c1 | inactive | 
CC(O)COc1ccccc1 (stereo unspecified) | inactive | 

Target: Paired box protein Pax-6 (Homo sapiens) (UniProt P26367)
Test: ATG_Pax6_CIS: Attagene CIS-FACTORIAL HepG2 Assay for human Paired Box 6 (PAX6) (AID 2282956)
Conditions: HepG2 CIS-FACTORIAL PAX6 reporter transcription, RNA readout; actives raise or lower the signal
In short: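 After twenty-four hours of chemical exposure, transfected HepG2 cells are harvested for RNA. Cis-promoter reporter transcripts are amplified, fluorescently labelled and sized by capillary electrophoresis, with gain and loss of signal scored against DMSO.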

Sequence of Paired box protein Pax-6 (Homo sapiens) (P26367 whole entry, looked up): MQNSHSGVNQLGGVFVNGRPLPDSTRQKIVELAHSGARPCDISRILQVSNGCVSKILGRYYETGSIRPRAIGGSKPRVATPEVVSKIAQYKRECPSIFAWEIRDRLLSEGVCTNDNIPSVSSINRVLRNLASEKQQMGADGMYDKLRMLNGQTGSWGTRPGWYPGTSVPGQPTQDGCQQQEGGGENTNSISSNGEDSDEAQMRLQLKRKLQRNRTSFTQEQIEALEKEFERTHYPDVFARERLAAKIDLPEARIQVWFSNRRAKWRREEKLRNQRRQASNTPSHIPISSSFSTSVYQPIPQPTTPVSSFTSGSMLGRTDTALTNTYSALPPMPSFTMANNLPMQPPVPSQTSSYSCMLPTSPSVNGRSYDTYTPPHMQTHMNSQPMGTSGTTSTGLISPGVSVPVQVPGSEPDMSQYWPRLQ

Compound | outcome | AC50
CCC(C)c1nccnc1OC (stereo unspecified) | inactive | 
CCCCCCCCCC=CCC1CC(=O)OC1=O (stereo unspecified) | inactive | 
CCCCCCCCCCCC(=O)O | inactive | 
C[C@]12CC[C@@H]3c4ccc(O)cc4CC[C@H]3[C@@H]1C[C@@H](O)[C@@H]2O | inactive | 
CC(=O)Nc1ccc(O)cc1 | inactive | 
O=C(O)C(=O)O | inactive | 
O=S(=O)(O)c1ccc2cc(O)ccc2c1 | inactive | 
Cc1ccc(C)c(S(=O)(=O)O)c1 | inactive | 
CCCCCCCCCCCCCCCC(=O)OC | inactive | 
CCC(C)c1ccccc1O (stereo unspecified) | inactive | 
CC(C)[C@@H]1CC[C@@H](C)C[C@H]1O | inactive | 
O=C1NS(=O)(=O)c2ccccc21 | inactive | 
CN(C)c1ccc(C(=C2C=CC(=[N+](C)C)C=C2)c2ccccc2)cc1 |  | 1.43 µM (active) and 1.44 µM (active)
O=C(F)C(F)(F)C(F)(F)C(F)(F)C(=O)F | inactive | 
CC(=O)CC(C)C | inactive | 
CCCCCCCCCCCC | inactive | 
CCCCC=O | inactive | 
OCC(CO)(CBr)CBr | inactive | 
CCCCC(CC)C(=O)O (stereo unspecified) | inactive | 

Compound | outcome | AC50
Cc1ccc(S(=O)(=O)O)cc1 | inactive | 
CCCCCCCCCCCCCCC | inactive | 
NS(=O)(=O)O | inactive | 
CNNCc1ccc(C(=O)NC(C)C)cc1 | inactive | 
C=CCOCC(CO)(CO)CO | inactive | 
O=C(c1ccccc1)c1ccccc1 | inactive | 
CCCC=O | inactive | 
Cc1[nH]nc2c1N=C(c1ccccc1Cl)c1cc([N+](=O)[O-])ccc1N2 | inactive | 
CC(C)c1c(C(=O)Nc2ccccc2)c(-c2ccccc2)c(-c2ccc(F)cc2)n1CC[C@@H](O)C[C@@H](O)CC(=O)O | inactive | 94.5 µM (active)
O=C(CCCN1CCC(O)(c2ccc(Cl)cc2)CC1)c1ccc(F)cc1 |  | 51.2 µM (active)
O=C(OC(=O)C(F)(F)C(F)(F)F)C(F)(F)C(F)(F)F | inactive | 
CCC1CO1 (stereo unspecified) | inactive | 
O=C(NO)c1ccccc1 | inactive | 
CS(=O)(=O)c1ccc([C@@H](CC2CCCC2)C(=O)Nc2cnccn2)cc1Cl |  | 73.9 µM (active)
O=S(=O)(O)c1ccccc1 | inactive | 
CC(C)C=O | inactive | 
c1cnc2c(c1)ccc1cccnc12 | inactive | 
c1cc[nH]c1 | inactive | 
CC(O)COc1ccccc1 (stereo unspecified) | inactive | 

System: not listed separately
Test: ATG_PXRE_CIS: Attagene CIS-FACTORIAL HepG2 Assay for human Pregnane X Receptor Element (PXRE) (AID 2282957)
Conditions: HepG2 Attagene CIS-FACTORIAL PXRE reporter, mRNA; actives raise or lower the signal
In short: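 Cells: HepG2, transiently transfected reporter units under cis promoter control. Exposure: 24 h. Detection: reporter mRNA via RT-PCR/CE fluorescence; bidirectional fitting, DMSO-referenced.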

Compound | outcome | AC50
CCC(C)c1nccnc1OC (stereo unspecified) | inactive | 
CCCCCCCCCC=CCC1CC(=O)OC1=O (stereo unspecified) | inactive | 
CCCCCCCCCCCC(=O)O | inactive | 
C[C@]12CC[C@@H]3c4ccc(O)cc4CC[C@H]3[C@@H]1C[C@@H](O)[C@@H]2O | inactive | 
CC(=O)Nc1ccc(O)cc1 | inactive | 
O=C(O)C(=O)O | inactive | 
O=S(=O)(O)c1ccc2cc(O)ccc2c1 | inactive | 
Cc1ccc(C)c(S(=O)(=O)O)c1 | inactive | 
CCCCCCCCCCCCCCCC(=O)OC | inactive | 
CCC(C)c1ccccc1O (stereo unspecified) |  | 27.4 µM (active) and 30.9 µM (active)
CC(C)[C@@H]1CC[C@@H](C)C[C@H]1O | inactive | 
O=C1NS(=O)(=O)c2ccccc21 | inactive | 55.9 µM (active)
CN(C)c1ccc(C(=C2C=CC(=[N+](C)C)C=C2)c2ccccc2)cc1 | inactive | 
O=C(F)C(F)(F)C(F)(F)C(F)(F)C(=O)F | inactive | 
CC(=O)CC(C)C | inactive | 
CCCCCCCCCCCC | inactive | 4.16 µM (active)
CCCCC=O |  | 27.2 µM (active)
OCC(CO)(CBr)CBr | inactive | 
CCCCC(CC)C(=O)O (stereo unspecified) | inactive | 

Compound | outcome | AC50
Cc1ccc(S(=O)(=O)O)cc1 | inactive | 26.3 µM (active)
CCCCCCCCCCCCCCC | inactive | 
NS(=O)(=O)O | inactive | 
CNNCc1ccc(C(=O)NC(C)C)cc1 | inactive | 25.7 µM (active)
C=CCOCC(CO)(CO)CO |  | 25.3 µM (active)
O=C(c1ccccc1)c1ccccc1 | inactive | 51.4 µM (active)
CCCC=O | inactive | 
Cc1[nH]nc2c1N=C(c1ccccc1Cl)c1cc([N+](=O)[O-])ccc1N2 |  | 3.76 µM (active)
CC(C)c1c(C(=O)Nc2ccccc2)c(-c2ccccc2)c(-c2ccc(F)cc2)n1CC[C@@H](O)C[C@@H](O)CC(=O)O |  | 5.31 µM (active) and 12.2 µM (active)
O=C(OC(=O)C(F)(F)C(F)(F)F)C(F)(F)C(F)(F)F | inactive | 
CCC1CO1 (stereo unspecified) | inactive | 
O=C(NO)c1ccccc1 | inactive | 
CS(=O)(=O)c1ccc([C@@H](CC2CCCC2)C(=O)Nc2cnccn2)cc1Cl |  | 1.91 µM (active)
O=S(=O)(O)c1ccccc1 | inactive | 55.5 µM (active)
CC(C)C=O |  | 61.9 µM (active) and 34.9 µM (active)
c1cnc2c(c1)ccc1cccnc12 | inactive | 
c1cc[nH]c1 | inactive | 
CC(O)COc1ccccc1 (stereo unspecified) | inactive | 59.5 µM (active)
